# Results published in PubChem BioAssay (Tox21).
# Inconclusive results are not listed. The source made the active and inactive calls. Calls follow the shape of the dose curve; as a rule, active = well fitted cell-killing curve with a large enough effect in the repeat runs; inconclusive = weak or mixed curves, or effect the other way; inactive = flat fitted curve, though single readings scatter.
# Assay: qHTS assay to identify small molecule antagonists of the androgen receptor (AR) signaling pathway using the MDA cell line - cell viability counter screen (AID 743041; also: nearly all actives have a fitted effect of over 45% in size)
# Conditions: MDA-kb2 viability, CellTiter-Fluor, 16 h, cells co-treated with R1881 androgen agonist; series mostly up to 70.3 µM; viability change, negative = cytotoxic: at the top concentration
# Description: National Center for Advancing Translational Sciences [NCATS]
# NIH Chemical Genomics Center [NCGC]
# U.S. Environmental Protection Agency [EPA]
# National Institutes of Environmental Health Sciences [NIEHS]
# National Toxicology Program [NTP]
# U.S. Food and Drug Administration [FDA]
# Androgen receptor (AR), a nuclear hormone receptor, plays a critical role in AR-dependent prostate cancer and other androgen related diseases. Endocrine disrupting chemicals (EDCs) and their interactions with steroid hormone receptors like AR may cause disruption of normal endocrine function as well as interfere with metabolic homeostasis, reproduction, developmental and behavioral functions. To identify the compounds that inhibit AR signaling, MDA-kb2 AR-luc cell line (from ATCC, deposited by Wilson et al.) was used to screen the Tox21 10K compound library. MDA-kb2 AR-luc cell line is human breast carcinoma cell line that was stably transfected with a luciferase reporter gene under control of the MMTV promoter containing response elements for both androgen receptor (AR) and glucocorticoid receptor (GR). The cytotoxicity of the Tox21 compound library against the MDA-kb2 AR-luc cell line was tested in parallel by measuring the cell viability using CellTiter-Fluor assay (Promega, Madison, WI) in the same wells.
# Tox21 Assay Protocol Summary:
# MDA-kb2 AR-luc cells were dispensed at 3,000 cells/4 uL/well of culture medium into white wall/solid-bottom 1536-well plates using a Multidrop Combi (ThermoFisher Scientific, Waltham, MA) dispenser. After the assay plates were incubated at a 37C and 0% CO2 for 5 hr, 23 nL of compounds dissolved in DMSO, positive controls or DMSO only was transferred to the assay plate by a Pintool station (Kalypsys, San Diego, CA), followed by addition of 1 uL of agonist (R1881) in culture medium using a Bioraptr Flying Reagent Dispenser (FRD) workstation (Beckman Coulter, Indianapolis, IN, USA). The plates were incubated at a 37C and 0% CO2 for 16 h. After 15.5 h incubation, 1uL of CellTiter-Fluor reagent (Promega) was added using a Bioraptr FRD to each plate for measuring cytotoxicity. The fluorescence intensity was quantified on a ViewLux plate reader (PerkinElmer, Shelton, CT) following 30 min incubation at 37C and 0% CO2.
# % is scaled to controls: 0 for no effect and ±100 for the full control effect; potency is read from the fitted curve at half-maximal effect.
SMILES,"viability change, negative = cytotoxic",Potency
O=C(Nc1cccc2c(=O)cc(-c3nn[nH]n3)oc12)c1ccc(OCCCCc2ccccc2)cc1,-0.752% (inactive),
O=c1[nH]c2ccc(Cl)cc2o1,13.4% (inactive),
CCC=CC#N,-20.7% (inactive),
CC(=O)OCC(=O)NCCCOc1cccc(CN2CCCCC2)c1,,inactive
CCCCCCCC/C=C\CCCCCCCCCCCC(=O)O,4.21% [at 95 µM] (inactive),
O=c1[nH]ncc2ccccc12,-3.6% (inactive),
O=C1c2ccccc2C(=O)C1(O)O,-1.45% [at 95 µM] (inactive),
COC(=O)CCS,2.52% (inactive),
COc1ccccc1NC(=O)c1cc2ccccc2cc1O,-19.7% (inactive),
O=[N+]([O-])c1ccc(O/N=C/c2cc(Br)c(O)c(Br)c2)c([N+](=O)[O-])c1,-11% (inactive),
C[C@@H](O)[C@H]1C(=O)N2C(C(=O)O)=C([C@H]3CCCO3)S[C@H]12,0.454% (inactive),
CC(=O)N/N=C/c1ccc([N+](=O)[O-])o1,-25.9% (inactive),
CCCCC(CC)CN (stereo not given),-4.32% [at 95 µM] (inactive),
O=C1CCCCCCCCCCOCCCCO1,0.165% (inactive),
C[C@@]12CCC[C@H]1[C@@H]1CC[C@H]3C[C@@H](O)CC[C@]3(C)[C@H]1CC2,-5.59% (inactive),
CC(CN(C)C)C(C)(O)Cc1ccc(Cl)cc1 (stereo not given),7.12% (inactive),
O=[N+]([O-])c1cc(C2CCCCC2)c(O)c([N+](=O)[O-])c1,,30.5 µM (active)
O=C(CCc1ccc(O)cc1)c1c(O)cc(O)cc1O,-0.0746% [at 95 µM] (inactive),
CC1CC(OC(=O)C(O)c2ccccc2)CC(C)(C)N1C (stereo not given),,inactive
CCOC(=O)/C=C/C(=O)OCC,6.63% (inactive),

SMILES,"viability change, negative = cytotoxic",Potency
Clc1cc(Cl)nc(Cl)n1,8.34% [at 95 µM] (inactive),
Nc1ccc(N=Nc2ccccc2)c(N)c1,-27.6% (inactive),
CC(=O)NC1(c2cccc(F)c2)CCN(CC[C@@]2(c3ccc(Cl)c(Cl)c3)CN(c3ccccc3)C(=O)CO2)CC1,-26% (inactive),
O=c1cc(-c2ccccc2)oc2ccc3ccccc3c12,-0.159% (inactive),
CC1=C(CC=O)C(C)(C)CCC1,0.644% (inactive),
CCCCCCCC/C=C\CCCCCCCCO,7.01% (inactive),
OCCOCC#CCOCCO,8.01% (inactive),
CC(=O)[C@H]1[C@H](C#N)C[C@H]2[C@@H]3CC=C4C[C@@H](O)CC[C@]4(C)[C@H]3CC[C@@]21C,4.53% (inactive),
C=C1c2cccc(O)c2C(O)=C2C(=O)[C@]3(O)C(O)=C(C(N)=O)C(=O)[C@@H](N(C)C)[C@@H]3[C@@H](O)[C@H]12,0.0479% [at 32.5 µM] (inactive),
CCOC(=O)c1ccc(C#Cc2ccc3c(c2)C(C)(C)CCS3)nc1,9.83% (inactive),
CCCCCCCCC(CCCCCC)C(=O)O (stereo not given),7.27% (inactive),
Cc1ccc(Cl)c(Nc2ccccc2C(=O)O)c1Cl,-2.9% (inactive),
C=C/C(C)=C/C/C=C(\C)CCC=C(C)C,-0.788% (inactive),
Oc1c(I)cc(I)c2cccnc12,-6.18% (inactive),
O=C(O)CCC(=O)C(=O)O,,inactive
OCCN1CCN(CCCN2c3ccccc3Sc3ccc(Cl)cc32)CC1,-17.4% [at 32.5 µM] (inactive),
CN1CCCN=C1COC(=O)C(O)(c1ccccc1)C1CCCCC1 (stereo not given),7.64% (inactive),
CC[C@]1(O)C[C@H]2CN(CCc3c([nH]c4ccccc34)[C@@](C(=O)OC)(c3cc4c(cc3OC)N(C=O)[C@H]3[C@@](O)(C(=O)OC)[C@H](OC(C)=O)[C@]5(CC)C=CCN6CC[C@]43[C@@H]65)C2)C1,-8.55% (inactive),
CN1CCCC(CC2c3ccccc3Sc3ccccc32)C1 (stereo not given),-3.03% [at 32.5 µM] (inactive),
NC1[C@H]2CN(c3nc4c(cc3F)c(=O)c(C(=O)O)cn4-c3ccc(F)cc3F)C[C@@H]12 (stereo not given in full),-8.26% (inactive),
